The source made the active and inactive calls. Calls follow the shape of the dose curve; as a rule, active = well fitted curve in the direction sought with a large enough effect in the repeat runs; inconclusive = weak or mixed curves; inactive = flat fitted curve, though single readings scatter.
% is scaled to controls: 0 for no effect and ±100 for the full control effect.

This assay can be described thus: qHTS assay to test for compound auto fluorescence at 535 nm (green) in HEK293 cell free culture (AID 720682). The conditions noted are these: cell-free medium, green autofluorescence 485/535 nm, active compounds read high; series mostly up to 91.3 µM. A digest of the protocol:
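No cells present: wells hold DMEM supplemented with 10% FBS, into which compound or vehicle is pinned. Green emission is then recorded (485 nm excitation, 535 nm emission) and scaled to fluorescein.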
In general terms: qHTS replaces the single test concentration by a dilution series.
For `O=c1[nH]c(=O)c2ccccc2o1`, the result was inactive.
On the same count and under the same terms, the same measure for `Cc1cc(O)c2c(c1)C(=O)c1cccc(O)c1C2=O`: “inactive”; for `FC(F)(F)/C(=N\OCC1OCCO1)c1ccc(Cl)cc1`: “inactive”.
On the same count and under the same terms, the same measure for `CC(C)=CC(C)(C)C`: “inactive”; for `C=CCOCC(CO)(COCC=C)COCC=C`: “inactive”.
As to `C[C@H](CCC(=O)NCC(=O)O)[C@H]1CC[C@H]2[C@@H]3[C@H](O)C[C@@H]4C[C@H](O)CC[C@]4(C)[C@H]3C[C@H](O)[C@]12C`, the molecule was called inactive.
In the case of `O=S(=O)(O)CCO`, the molecule was called inactive.
On to `C[N+](C)(C)CC(O)CCl` (stereo not given), for which the molecule was classed as inactive.
As for `CN(C)CCOCCN(C)CCO`, the call was inactive.
On the same count and under the same terms, next, `CN(C)CCCNCCC#N`: “inactive”; `C=CC(C)(O)CC/C=C(\C)CC` (stereo not given): “inactive”; `O=C(Nc1cccc(C2=NCCN2)c1)Nc1cccc(C2=NCCN2)c1`: “inactive”.
`CC(C)(c1ccc(Oc2ccc3c(c2)C(=O)OC3=O)cc1)c1ccc(Oc2ccc3c(c2)C(=O)OC3=O)cc1`: the outcome was inactive.
As for `CO/N=C(/C(=O)N[C@@H]1C(=O)N2C(C(=O)O)=C(Cn3nnc(C)n3)CS[C@H]12)c1csc(N)n1`, the result was inactive.
Still for that read-out and setting: the same measure for `CC(=O)OCCCc1ccccc1`: “inactive”.
In the case of `COc1cc2c3cc1Oc1cc(ccc1O)C[C@@H]1c4c(cc(OC)c(O)c4Oc4ccc(cc4)C[C@@H]3N(C)CC2)CC[N+]1(C)C`, the outcome was inactive.
Still for that read-out and setting: the same measure for `SCCSCCS`: “inactive”.
Same read-out and setting: next, `CC1=NN(c2ccc(S(=O)(=O)O)cc2)C(=O)C1N=Nc1ccccc1` (stereo not given): “inactive”; `CCNC(=O)NCCCOc1cccc(CN2CCCCC2)c1`: “inactive”.
In the case of `C1CCN2C[C@@H]3C[C@@H](CN4CCCC[C@@H]34)[C@H]2C1`, the activity change is -0.022% [at 18.6 µM] (inactive).

Values taken from PubChem BioAssay (Tox21).
